FPRL1 binder – ligands of human FPRL1, also counter-screen for FPR ligands | inhibition, % (concentration not given with the values) | FPRL1-expressing cells, fluorescent ligand binding inhibition, flow cytometry | P25090 | 0.3% of 24,000 active;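 also: 0% = buffer alone and 100% = receptor blocker peptide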
FPR binder – human FPR ligand, with FPRL1 counter-screen. FPR-expressing cells, fluorescent ligand binding, flow cytometry. inhibition, % (concentration not given with the values). 0.74% of 24,000 active. AID 440;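 also: 0% = buffer wells and 100% = receptor blocker peptide wells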
Target sequence (P21462 whole entry, looked up): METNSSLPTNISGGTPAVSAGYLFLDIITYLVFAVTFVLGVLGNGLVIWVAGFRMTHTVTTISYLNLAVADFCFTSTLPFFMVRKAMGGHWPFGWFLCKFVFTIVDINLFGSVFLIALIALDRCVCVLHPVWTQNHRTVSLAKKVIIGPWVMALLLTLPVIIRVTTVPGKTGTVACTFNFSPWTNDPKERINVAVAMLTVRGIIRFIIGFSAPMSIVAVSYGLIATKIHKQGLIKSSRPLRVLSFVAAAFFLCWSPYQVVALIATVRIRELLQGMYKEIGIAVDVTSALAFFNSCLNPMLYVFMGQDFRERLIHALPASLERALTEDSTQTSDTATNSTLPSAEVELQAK
S aureus QS inh – blocks AIP-induced quorum sensing reporter in S. aureus; S. aureus RN6390 RNAIII-GFP reporter, flow cytometry 3 h; inhibition, % at 2 µM; 0.3% of 24,000 active; AID 527;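 active = share of bacteria positive for the green fluorescent reporter and its mean brightness both inhibited by 50% or more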;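 also: 0% = AIP-stimulated control and 100% = unstimulated bacteria without AIP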
LNCaP diff act – LNCaP prostate cell differentiation activation. AID 795. 0.56% of 24,000 active. flow cytometry side scatter, 4 d. side scatter shift, % at 10 µM;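 active = side scatter shift above 30%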;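 also: androgen-responsive LNCaP prostate cancer cells in charcoal-stripped serum medium; percent of cells past a gate set so DMSO wells show 10% shift; higher shift means more granular cells and more differentiation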
The depositor's hits bear a star; x = no result shown. An excerpt weighted towards active compounds, which were near 1.9% of everything screened. Rule as the data show it, unless noted: active = inhibition above about 30%; inconclusive = no clear call, values can overlap the other calls; inactive = below that.

SMILES	FPRL1 binder	FPR binder	S aureus QS inh	LNCaP diff act
CCOc1ccc(/C(O)=C2/C(=O)C(=O)N(CC3CCCO3)C2c2ccco2)cc1 (stereo not given)	26	48*	x	x
COc1ccccc1C1/C(=C(/O)c2ccc(C)cc2)C(=O)C(=O)N1CC(C)O (stereo not given)	1	-10	x	x
COc1cccc(/C(O)=C2/C(=O)C(=O)N(Cc3ccco3)C2c2ccncc2)c1 (stereo not given)	-2	12	x	x
COc1ccc(N(CC(=O)Nc2nc3ccc(C)cc3s2)S(=O)(=O)c2c(C)nn(C)c2C)cc1	-10	-5	66*	6
CCOc1ccc(/C(O)=C2/C(=O)C(=O)N(CC3CCCO3)C2c2ccc(C)o2)cc1 (stereo not given)	-6	26	x	x
CC(C)Cn1c(=O)c(C2=NS(=O)(=O)c3ccccc3N2)c(O)c2ccccc21	-5	4	7	3
Cc1cc(C)nc(N2CCC(C(=O)Nc3ccc(Oc4ccccc4)cc3)CC2)n1	-4	-5	1	33*
Cc1oc(-c2ccc(Cl)cc2)cc1-c1nn2c(-c3ccoc3C)nnc2s1	2	5	-1	7
CC(C)Cn1cc(C(=O)N2CCN(c3ccccn3)CC2)c2c3ccccc3n(C)c2c1=O	2	2	-2	9
OCc1nc2ccccc2n1CC(O)Cn1ccc2ccccc21 (stereo not given)	51*	37*	-1	16
COc1ccc(Cl)cc1-n1c(=S)sc2c(=O)[nH]c(SCC(=O)NCC3CCCO3)nc21 (stereo not given)	-3	44*	6	3
COC(=O)c1ccc2c(=O)n(Cc3ccco3)c(SCC(=O)Nc3ccc(C)c(Cl)c3)nc2c1	2	1	3	34*
COc1cccc(-n2c(SCC(=O)N3CCCC3)nc3c([nH]c4ccccc43)c2=O)c1	0	1	0	18
CCSc1nnc(NC(=O)CSc2nnc(Cc3cccn3C)n2CCc2ccccc2)s1	-2	34*	-3	12
CCOc1cccc2cc(-c3cn4cc(C)ccc4n3)c(=O)oc12	1	6	0	57*
CC1CCCN(C(C(=O)Nc2ccc3c(c2)OCO3)c2ccccc2)C1 (stereo not given)	-3	0	99*	13
COc1cccc(OC)c1/C(O)=C(\C#N)c1nc2ccccc2[nH]1	12	32*	-6	5
O=c1cc(N2CCc3ccccc3C2)[nH]c(=O)n1C1CCCCC1	1	0	4	62*
COc1ccc(CNc2nc3c(c(C(F)(F)F)n2)CCCCC3)cc1	6	2	6	6
CCN(CCCc1ccccc1)CCCc1ccccc1	1	54*	-1	7
Cc1ccc(C2/C(=C(/O)c3ccc(Br)cc3)C(=O)C(=O)N2Cc2ccco2)o1 (stereo not given)	-2	31*	x	x
CC1CCCN(C(C(=O)Nc2ccc3c(c2)OCCO3)c2ccccc2)C1 (stereo not given)	-1	6	99*	14
Cc1ccc2c(c1)NC(=O)C(CC(=O)NCCCN1CCCCC1)O2 (stereo not given)	2	-2	0	11
Cn1c(SCc2nc(-c3ccc(Cl)cc3)no2)nnc1-c1ccco1	-7	-1	4	14
CCN(CCNC(=O)C1CCN(Cc2nc(-c3ccc(Cl)cc3)oc2C)CC1)c1ccccc1	-2	4	1	66*
SMILES	FPRL1 binder	FPR binder	S aureus QS inh	LNCaP diff act
CCN(C(=O)Cc1c(C(=O)O)[nH]c2ccccc12)c1cc(OC)ccc1OC	0	32*	0	8
CCOc1ccccc1N1CCN(c2nc3ccccc3nc2C(C#N)C(=O)OC)CC1 (stereo not given)	-8	-4	0	5
O=C(NC1CCCC1)c1sc(=S)n2c1[nH]c(=O)c1ccccc12	0	95*	0	12
O=C1CS/C(=N\C(=O)N2c3ccccc3Sc3ccccc32)N1	1	7	87*	10
COc1ccc(-c2cc(C(F)(F)F)nc(N3CCN(C)CC3)n2)cc1OC	0	-11	x	x
CCOc1ccc(N(CC(=O)N2CC=C(c3ccccc3)CC2)S(=O)(=O)c2c(C)noc2C)cc1	2	-4	53*	1
CCC(=O)N1CCN(c2nc(-c3ccccc3)c3c(c2C#N)CCCC3)CC1	4	9	4	12
CC1CCN(C(C(=O)Nc2ccc3c(c2)OCO3)c2ccccc2)CC1 (stereo not given)	-5	2	15	14
O=C(NCc1cccs1)C1CCN(S(=O)(=O)c2cccc3nsnc23)CC1	6	-2	2	6
COc1ccccc1-c1cc(C(=O)N2CCN(c3ccccc3OC)CC2)no1	0	1	-4	5
CCN1CCCC1CNC(=O)c1cc2c(-c3ccc(Cl)cc3)nn(C)c2s1 (stereo not given)	-7	3	3	64*
Nc1cc(OC(=O)c2cccs2)nn1S(=O)(=O)c1ccccc1	-2	4	-2	5
Cc1cc2occ(CC(=O)OCC(=O)Nc3sc4c(c3C#N)CCC(C)C4)c2cc1C (stereo not given)	x	x	1	x
Cn1cc(C2NC(=O)c3c(sc4c3CCCC4)N2)c2ccccc21 (stereo not given)	-2	4	0	7
CC(C)N(CCc1ccncc1)C(=O)Nc1ccc(Cl)c(Cl)c1	-4	-2	12	7
CCOc1cccc2cc(-c3nnc(NCc4ccco4)s3)c(=O)oc12	4	14	0	9
CCOC(=O)C1CCN(Cc2ccc(C(=O)OC)cc2)CC1	55*	48*	0	12
Cc1ccc(C2=Nc3ccccc3NC(C)(c3ccc(C)o3)C2)o1 (stereo not given)	4	-6	0	35*
COC(=O)C1C(=O)C2=C(CC1C)NC(C)=C(C(=O)OC1CCCCC1)C2c1ccc(N(C)C)cc1 (stereo not given)	1	11	54*	0
CCCCn1c(NC(=O)CC)c(C#N)c2nc3ccccc3nc21	-1	48*	0	8
COc1ccc(-c2nc(C#N)c(NCCN(C)C)o2)cc1	-2	-3	-3	16
COC(=O)c1ccc(CSc2nc3c(cnn3-c3ccc(Cl)cc3)c(=O)[nH]2)o1	1	11	71*	2
O=C(NCCc1c[nH]c2ccccc12)C(=O)NCC(c1ccco1)N1CCN(c2ccccc2F)CC1 (stereo not given)	x	x	0	x
Cn1c(=O)c2c3c(sc2n2c(SCc4ccccc4)nnc12)CCCC3	-6	1	64*	3
CCOC(=O)N1CCC(NC(=O)c2cc(C(=O)Nc3cccc(OC)c3)ccc2CO)CC1	3	6	-2	14
SMILES	FPRL1 binder	FPR binder	S aureus QS inh	LNCaP diff act
COc1ccc(-c2nc(-c3ccc(Br)o3)no2)cc1OC	31*	17	4	5
O=C(CCCn1c(=S)[nH]c2cc3c(cc2c1=O)OCO3)N1CCN(c2ccccc2)CC1	-1	4	-8	7
COc1ccc2[nH]cc(CCN=C3SCC(=O)N3C)c2c1	3	0	-9	10
CCc1ccc(-c2nc(CN3CCC(C(=O)N4CCN(c5ccccc5)CC4)CC3)c(C)o2)cc1	-11	5	-6	35*
CCOC(=O)C1CCN(CC(O)COc2ccc(C(C)=O)cc2)CC1 (stereo not given)	27	35*	0	5
Cc1[nH]n2c(=O)c3c(nc2c1-c1ccccc1)CCC3	-3	40*	x	x

Screening results deposited in PubChem BioAssay by NMMLSC.
